# Results: ChEMBL document CHEMBL1961873, “Compounds: GSK PKIS; Assays: Nanosyn kinase panel” (2012)
# Biological target: Glycogen synthase kinase-3 beta (Homo sapiens) (UniProt P49841)
# Conditions: at 0.1 µM
# 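Also: values are mean percent inhibition of GSK3B activity, from the GSK Published Kinase Inhibitor Set (PKIS) screening dataset.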
# Sequence of Glycogen synthase kinase-3 beta (Homo sapiens) (P49841 whole entry, looked up): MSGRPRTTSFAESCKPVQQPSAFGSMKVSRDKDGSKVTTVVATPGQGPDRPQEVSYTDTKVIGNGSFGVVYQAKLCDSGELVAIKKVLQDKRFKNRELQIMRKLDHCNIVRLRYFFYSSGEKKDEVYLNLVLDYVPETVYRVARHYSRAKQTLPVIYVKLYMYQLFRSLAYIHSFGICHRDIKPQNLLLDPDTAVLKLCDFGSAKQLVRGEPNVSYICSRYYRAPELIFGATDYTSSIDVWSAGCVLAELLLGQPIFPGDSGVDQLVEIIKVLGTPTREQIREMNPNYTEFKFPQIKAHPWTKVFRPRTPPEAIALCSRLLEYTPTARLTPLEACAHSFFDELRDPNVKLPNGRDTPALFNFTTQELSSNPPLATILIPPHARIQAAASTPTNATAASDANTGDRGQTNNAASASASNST
row,Structure (SMILES),inhibition [%]
1,CC(C)c1ccc(Nc2nccc(-c3cnn4ncccc34)n2)cc1,31.3
2,NS(=O)(=O)c1ccc(NC=C2C(=O)Nc3ccc4ncsc4c32)cc1,41.1
3,COC(=O)c1cncc(/C=C/c2c(C)cc(O)cc2C)c1,6.58
4,Nc1nccc(C#Cc2cncnc2Nc2ccc(OCc3cccc(F)c3)c(Cl)c2)n1,2.94
5,Oc1cccc(-c2nc(-c3ccccc3)[nH]c2-c2ccncc2)c1,5.61
6,Cc1ccc2c(-c3ccnc(Nc4ccc5c(c4)OCCO5)n3)c(-c3ccc(C(F)(F)F)cc3)nn2n1,4.65
7,Nc1nccc(-c2c(-c3ccc(F)cc3)nn3cc(C(F)(F)F)ccc23)n1,-1.01
8,CCOc1nccc2c1nc(-c1nonc1N)n2CC,3.37
9,CCCN1CCCC(c2ccc(Nc3nc(Nc4cc(F)ccc4C(N)=O)c4cc[nH]c4n3)c(OC)c2)C1 (stereo not drawn),0.7
10,COc1cc(/C=N/Nc2ncnc3c2cnn3C(C)C)ccc1O,4.9
11,Cc1ccc(O)cc1Nc1ccnc2ccc(S(C)(=O)=O)cc12,1.89
12,COc1cc(Nc2nccc(-c3cnn4ncccc34)n2)cc(OC)c1,60.2
13,CN(C)C(=O)O[C@H]1CN[C@H](C#Cc2cc3ncnc(Nc4ccc(OCc5cccc(F)c5)c(Cl)c4)c3s2)C1,1.31
14,c1ccc(Nc2ncc(-c3ccccc3)o2)cc1,5.53
15,NC(=O)c1cccc(Nc2nccc(Nc3cccc(F)c3)n2)c1,2.25
16,Cc1cc(-c2ccccn2)cc(C)c1/C=C/c1cncc(-c2nn[nH]n2)c1,5.72
17,CCn1c(-c2nonc2N)nc2ccc(F)cc21,3

row,Structure (SMILES),inhibition [%]
1,CN(C)c1cc2c(Nc3ccc4c(cnn4Cc4ccccc4)c3)ncnc2cn1,1.16
2,COC(=O)c1ccc2c(c1)C(=Cc1cc(Br)c(O)c(Br)c1)C(=O)N2,9.77
3,Cc1ccc(NC(=O)CC2CC2)cc1-c1ccc(C(=O)NCC2CC2)cc1,1.75
4,CN(C)C(=O)O[C@@H]1CN[C@@H](C#Cc2cc3ncnc(Nc4ccc(OCc5cccc(F)c5)c(Cl)c4)c3s2)C1,1.37
5,O=C(Nc1ccc(Oc2ccc3[nH]c(NC(=O)c4ccco4)nc3c2)cc1)Nc1cc(C(F)(F)F)ccc1F,-2.51
6,c1ccc(Cc2nc3ccc(Nc4ncnc5ccccc45)cc3[nH]2)cc1,5.99
7,CCS(=O)(=O)c1ccc(OC)c(Nc2nccc(N(C)c3ccc4c(C)n[nH]c4c3)n2)c1,1.45
8,COc1cccc(-n2ncc3c(N/N=C/c4ccc(C)cc4)ncnc32)c1,13.1
9,NS(=O)(=O)c1cccc(Nc2cc(-c3ccc(F)cc3)n[nH]2)c1,2.84
10,COc1cc2ncn(-c3cc(OCc4ccccc4S(C)(=O)=O)c(C#N)s3)c2cc1OC,4.26
11,Cc1ccc(Nc2ccnc(Nc3cccc(C(N)=O)c3)n2)cc1O,0.74
12,NS(=O)(=O)c1ccc(-c2cc3ccncc3cc2OCc2ccccc2)cc1,2.08
13,COc1cc2ncnc(Nc3ccc(C)c(O)c3)c2cc1OC,4.62
14,NS(=O)(=O)c1ccc(Nc2cc(-c3cccc(O)c3)n[nH]2)cc1,2.02
15,NS(=O)(=O)c1cccc(-c2cc3ccncc3cc2OCc2ccccc2)c1,0.8
16,CC(C)c1ccc2c(c1)NC(=O)/C2=N/Nc1ccc(S(N)(=O)=O)cc1,4.19
